The supplement of paper PMC12340641
Structures can show the parent of a compound that is named as a salt.

Assays:
[1] = biological target: IKZF1 (dCK*-IKZF1 fusion in HEK293FT) (UniProt Q13422); assay: inhibition of IKZF1 HTRF signal (DMSO = 0%, pomalidomide 10 uM = 100%); higher = lower IKZF1 protein level; settings: compound concentration: 5 uM, overnight (~20 h)
In short: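 Percent inhibition of IKZF1 signal was calculated per plate with vehicle and a reference degrader as anchors. The anchors were 0% for vehicle and 100% for the degrader, applied to background-subtracted 665/620 nm time-resolved FRET ratios from a commercial HTRF total-IKZF1 kit. Signal came from HEK293FT cells stably expressing an IKZF1 fusion, treated overnight at 37 °C with 5 μM compound in single wells of 384-well plates.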

HEK293FT dCK*-only = assay: relative growth in counter assay (no AraC = 100%, AraC + DMSO = 0%); higher = more growth rescue independent of IKZF1; settings: compound concentration: 5 uM; AraC concentration: 0.3 uM; overnight pretreatment + 4 days AraC
In short: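 Nuclei were counted by imaging after Hoechst 33342 staining on day 5, in HEK293FT cells (300/well, 384-well) expressing only an engineered kinase construct. Compound at 5 μM went in 2 h after seeding, followed after overnight at 37 °C by a nucleoside suicide substrate at 0.3 μM plus medium for 4 days. Per plate, wells lacking suicide substrate defined 100% and those with substrate plus vehicle defined 0%.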

HEK293FT dCK*-IKZF1 = assay: relative growth recovery (pomalidomide 10 uM = 100%, DMSO = 0%); higher = more growth rescue (IKZF1 fusion degradation); settings: compound concentration: 5 uM; AraC concentration: 0.3 uM; overnight pretreatment + 4 days AraC
In short: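 HEK293FT cells stably expressing a dCK*-IKZF1 fusion (300/well, 384-well) received 5 μM compound 2 h after seeding. After overnight at 37 °C they received a nucleoside suicide substrate at 0.3 μM plus medium for 4 days. On day 5, Hoechst 33342-stained nuclei were counted by whole-well imaging. Growth recovery was normalised per plate to a reference degrader (100%) and vehicle (0%); values are means of duplicates run on different days.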

Chain of IKZF1 (dCK*-IKZF1 fusion in HEK293FT) (Q13422 whole entry, looked up, the tested form may be a part): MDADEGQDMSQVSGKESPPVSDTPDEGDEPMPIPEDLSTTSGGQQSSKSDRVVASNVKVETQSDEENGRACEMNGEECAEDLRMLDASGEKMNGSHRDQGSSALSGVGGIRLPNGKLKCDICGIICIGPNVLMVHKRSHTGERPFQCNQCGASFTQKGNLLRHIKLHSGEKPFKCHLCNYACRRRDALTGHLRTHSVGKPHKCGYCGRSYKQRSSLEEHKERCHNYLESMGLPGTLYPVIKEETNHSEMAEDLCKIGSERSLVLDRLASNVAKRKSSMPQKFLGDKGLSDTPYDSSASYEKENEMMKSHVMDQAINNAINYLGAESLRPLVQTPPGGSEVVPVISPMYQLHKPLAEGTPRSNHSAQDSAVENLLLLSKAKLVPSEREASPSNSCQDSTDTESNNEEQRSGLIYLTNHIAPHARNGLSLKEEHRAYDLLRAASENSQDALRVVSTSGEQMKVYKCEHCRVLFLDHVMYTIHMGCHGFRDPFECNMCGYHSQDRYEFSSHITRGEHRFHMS

SMILES	inhibition of IKZF1 HTRF signal [1] [%]	relative growth in counter assay (HEK293FT dCK*-only) [%]	relative growth recovery (HEK293FT dCK*-IKZF1) [%]
CCCCCCCC[N+](C)(C)Cc1ccccc1 [benzyldimethyloctylammonium]	-57.3	4.74	5.02
Oc1cc2c(cc1O)[C@@H]1c3ccc(O)c(O)c3OC[C@]1(O)C2 [Hematoxylin (Hydroxybrazilin)]	-6.3	-6.89	-1.47
COc1cnc(NS(=O)(=O)c2ccc(N)cc2)nc1	-36.1	-10.1	-3.84
CN(C)CCOC1=Cc2ccccc2Sc2ccc(Cl)cc21 [zotepine]	-37.7	2.78	-1.67
NC(=O)Nc1sc(-c2ccc(F)cc2)cc1C(N)=O	-33.5	-26.8	-9.27
CN(C)C1CCN(C(=O)c2ccc(NC(=O)Nc3ccc(-c4nc(N5CCOCC5)nc(N5CCOCC5)n4)cc3)cc2)CC1	27.3	-6.76	-0.95
O=C(CCCCCCC(=O)Nc1ccccc1)NO [Vorinostat (SAHA, MK0683)]	-29.5	-30.5	-11.6
O=C1Nc2ccc(Cl)cc2[C@@](C#CC2CC2)(C(F)(F)F)O1 [Efavirenz]	19.7	3.1	2.08
C=C1/C(=C\C=C2/CCC[C@]3(C)[C@@H]([C@H](C)CCCC(C)(C)O)CC[C@@H]23)C[C@@H](O)C[C@@H]1O [Calcitriol]	-12.4	-0.18	-0.98
C=C1CCC2[C@](C)(CO)[C@H](O)CC[C@@]2(C)[C@@H]1C/C=C1/C(=O)OC[C@H]1O (stereo partly drawn) [Andrographolide]	0.47	-20.8	-5.34
CCC(C)c1ccc(NC(=O)Cn2cnc3c2c(=O)n(C)c(=O)n3C)cc1 (stereo not drawn)	-44.5	-2.66	1.29
O=C(O)c1ccc(S(=O)(=O)N(Cc2ccc(OC(F)(F)F)cc2)c2ncc(C(F)(F)F)cc2Cl)cc1	-23.7	5.77	2.16
C[C@H]1[C@H](OC(=O)CCC(=O)O)O[C@@H]2O[C@@]3(C)CC[C@H]4[C@H](C)CC[C@@H]1[C@@]24OO3	37.4	-30	-9.71
CSc1nc2cc(Cl)c(Oc3cccc(Cl)c3Cl)cc2[nH]1	-43	2.75	0.015
CCC(=O)O[C@@H]1CC(=O)O[C@H](C)C/C=C/C=C/[C@H](O)[C@H](C)C[C@H](CC=O)[C@H](O[C@@H]2O[C@H](C)[C@@H](O[C@H]3C[C@@](C)(O)[C@@H](OC(=O)CC)[C@H](C)O3)[C@H](N(C)C)[C@H]2O)[C@H]1OC [Midecamycin]	-31.7	-8.86	-1.26
CCOC(=O)c1ccc(N)cc1	16.4	-10.5	-2.68
Cc1cccc(C)c1NC(=O)C[N+](C)(C)C	-41.2	0.1	-1.7
O=C1CC[C@H](N2Cc3cc(N4CCN(CC5CCN(c6ccc([C@@H]7c8ccc(O)cc8CC[C@@H]7c7ccccc7)cc6)CC5)CC4)ccc3C2=O)C(=O)N1	-15.2	2.17	9.37
O=C(Nc1ccc(S(=O)(=O)Nc2nccs2)cc1)C(c1ccccc1)c1ccccc1	-31.6	-2.35	-3.39
OCCN1CCN(CCCN2c3ccccc3Sc3ccc(C(F)(F)F)cc32)CC1 [Fluphenazine  HCl]	-52.5	15.7	5.51
C/C(=N/Nc1nnc2c(n1)[nH]c1c(C)cccc12)c1ccccn1	45.9	-33	-12.6

SMILES	inhibition of IKZF1 HTRF signal [1] [%]	relative growth in counter assay (HEK293FT dCK*-only) [%]	relative growth recovery (HEK293FT dCK*-IKZF1) [%]
CC1=C(/C=C/C(C)=C/C=C/C(C)=C/C=C/C=C(C)/C=C/C=C(C)/C=C/C2=C(C)CCCC2(C)C)C(C)(C)CCC1	-23.6	-13.6	-1.69
Clc1ccc(COC(Cn2ccnc2)c2ccc(Cl)cc2Cl)c(Cl)c1 (stereo not drawn)	-32.3	-7.63	-6.23
COC(=O)C1=C(C)NC(C)=C(C(=O)OCC(C)C)C1c1ccccc1[N+](=O)[O-] (stereo not drawn) [Nisoldipine]	-28.1	-8.81	-3.19
CN[C@H]1CC[C@@H](c2ccc(Cl)c(Cl)c2)c2ccccc21 [Sertraline HCl]	18.8	-7.81	-6.62
Nc1nc(N)c2nc(-c3ccccc3)c(N)nc2n1	3.18	-11	-5.46
CCOc1ccc2nc3cc(N)ccc3c(N)c2c1	-16.3	-23.6	-6.36
COCCOC(=O)C1=C(C)NC(C)=C(C(=O)OC/C=C/c2ccccc2)C1c1cccc([N+](=O)[O-])c1 (stereo not drawn) [cilnidipine]	-8.24	-4.05	-0.035
CC[C@@]1(O)C(=O)OCc2c1cc1n(c2=O)Cc2c-1nc1cc(F)c(C)c3c1c2[C@@H](N)CC3.CS(=O)(=O)O [Exatecan Mesylate]	-4.98	-35.8	-15.4
CC[C@]1(O)C[C@H]2CN(CCc3c([nH]c4ccccc34)[C@@](C(=O)OC)(c3cc4c(cc3OC)N(C)[C@H]3[C@@](O)(C(=O)OC)[C@H](OC(C)=O)[C@]5(CC)C=CCN6CC[C@]43[C@@H]65)C2)C1 [Vinblastine Sulfate]	-11.7	-33.4	-11.7
C[C@H]1COC2=C1C(=O)C(=O)c1c2ccc2c1CCCC2(C)C [Cryptotanshinone]	-30.9	0.04	-0.045
Clc1ccc(COC(Cn2ccnc2)c2ccc(Cl)cc2Cl)cc1 (stereo not drawn) [Econazole Nitrate]	-40.1	3.6	4.02
Oc1c(Cl)cc(Cl)c(Cl)c1Cc1c(O)c(Cl)cc(Cl)c1Cl [Hexachlorophene]	-78.9	0.51	-1.27
CC(C)[C@H]1c2ccc(F)cc2CC[C@@]1(CCN(C)CCCc1nc2ccccc2[nH]1)OC(=O)C1CC1	-25.9	-31.9	-9.29
O=C(O)c1ccc(/C=C2/SC(=S)N(c3cccc(C(F)(F)F)c3)C2=O)cc1	-26.9	-1.87	-0.07
CCCCCCCC/C=C\CCCCCCCC(=O)NCCO [oleoylethanolamide]	-34.1	0.5	1.78
C=C1/C(=C\C=C2/CCC[C@]3(C)[C@@H]([C@H](C)/C=C/[C@H](C)C(C)(C)O)CC[C@@H]23)C[C@@H](O)C[C@@H]1O [Ercalcitriol]	-35	19.8	6.62
Cc1cc(C2CCCCC2)n(O)c(=O)c1	-23.8	-24.9	-10.6
CC[C@H](CO)Nc1nc(NCc2ccc(-c3ccccn3)cc2)c2ncn(C(C)C)c2n1	8.26	-34.5	-12.2
O=C(CCCCCCC(O)=NO)Nc1ccccc1 [Vorinostat]	-44.5	-31.4	-10.3
Oc1cc(O)cc(/C=C/c2ccc(O)c(O)c2)c1 [piceatannol]	6.73	-9.71	-2.98
NC(=O)c1nnn(Cc2cc(Cl)c(C(=O)c3ccc(Cl)cc3)c(Cl)c2)c1N [carboxyamidotriazole]	-49.1	-4.77	-2.6

SMILES	inhibition of IKZF1 HTRF signal [1] [%]	relative growth in counter assay (HEK293FT dCK*-only) [%]	relative growth recovery (HEK293FT dCK*-IKZF1) [%]
Oc1c(Cl)cc(Cl)cc1Sc1cc(Cl)cc(Cl)c1O	7.52	-3.52	-1.73
COc1cc2c(cc1OC)[C@@H]1Cc3ccc(OC)c(OC)c3CN1CC2 [Rotundine]	14.2	-31.5	-10.7
CC(C)(N)c1nc(-c2ccc(OC(F)(F)F)cc2)c[nH]1	-29.8	5.76	-3.6
O=C(OOC(=O)c1ccccc1)c1ccccc1	-35.6	-0.7	1.32
CCCCCCCCCCCCCCCC[N+](C)(C)CCN(Cc1ccc(OC)cc1)c1ncccn1 [thonzonium bromide]	21	-31	-10.3
C=C1/C(=C\C=C2/CCC[C@]3(C)[C@@H]([C@H](C)CCCC(C)(C)O)CC[C@@H]23)C[C@@H](O)C[C@@H]1O [Calcitriol (Rocaltrol)]	7.56	31.2	4.81
CN(C)c1ccc(/C=C2\C(=O)Nc3ccccc32)cc1	-36.5	-9.78	2.52
CO[C@H]1/C=C/O[C@@]2(C)Oc3c(C)c(O)c4c(O)c(cc(O)c4c3C2=O)NC(=O)/C(C)=C\C=C\[C@H](C)[C@H](O)[C@@H](C)[C@@H](O)[C@@H](C)[C@H](OC(C)=O)[C@@H]1C [Rifamycin SV Sodium]	-36.7	2.23	0.23
C=C1C(=O)O[C@H]2[C@H]1CC/C(C)=C/CC[C@@]1(C)O[C@@H]21 [parthenolide]	-47.4	-33	-10.5
Cc1cc(C(C)(C)CC(C)(C)C)ccc1OCCOCC[N+](C)(C)Cc1ccccc1	-17.4	-4.05	5.47
CCCCC(CC)C/N=C(\N)N/C(N)=N/CCCCCC/N=C(\N)N/C(N)=N/CC(CC)CCCC (stereo not drawn) [Alexidine dihydrochloride]	63.4	-34.4	-13.3
COC(=O)Nc1nc2cc(C(=O)c3ccc(F)cc3)ccc2[nH]1	-13.6	-8	-4.8
CC(C)(C)C1CCc2c(sc(NC(=O)c3ccco3)c2C(=O)O)C1 (stereo not drawn)	-23.8	-8.81	-0.515
CNC(=O)Nc1ccc(-c2nc(N3CC4CCC(C3)O4)c3cnn(C4CCC5(CC4)OCCO5)c3n2)cc1	70.5	-32.9	-13.5
Clc1ccc(C(Cn2ccnc2)OCc2csc3c(Cl)cccc23)c(Cl)c1 (stereo not drawn) [Sertaconazole nitrate]	20	-1.47	3.33
c1cncc(CN2CCC(n3ncc4c(N5CCOCC5)nc(-c5ccc6[nH]ccc6c5)nc43)CC2)c1	30.4	-26.4	-11.3
Cc1ncsc1-c1ccc(CNC(=O)[C@@H]2C[C@@H](O)CN2C(=O)[C@@H](NC(=O)COCCOCCOCCOc2ccc(-c3ccc4ncnc(Nc5ccc(OCc6cccc(F)c6)c(Cl)c5)c4c3)cc2)C(C)(C)C)cc1	13.3	18	4.09
O=C(O)c1cc([N+](=O)[O-])ccc1NCCCc1ccccc1	-22.5	-2.81	-1.86
Cc1ccc(S(=O)(=O)NC(=O)NN2CC3CCCC3C2)cc1 (stereo not drawn)	-29.9	3.82	1.34
